“And” between values parts separate entries of the source, which are not always exact repeats. Identical values can stand only once. In all, about 5,500 compounds went through this assay and about 2,000 (36%) were called active. Another 18% or so got no clear call; they are omitted. Rule as the data show it: active = normalized growth mostly below about 0.91 (no sharp cut-off); inconclusive = no clear call, values can overlap the other calls; inactive = mostly above about 0.92. The list shows a part of the results. The source holds several records for some structures; these can differ, active in one and inactive in another.
Test: chemical genetic growth profiling, strain panel (AID 1159580);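 also: tested at 20 µM; growth read once vehicle control cultures reached saturation at 30 °C; 1 = growth at the plate median or of vehicle wells; lower values mean less growth of the strain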
Conditions: growth OD

Measured: normalized growth

CCn1cc(C(=O)O)c(=O)c2ccc(C)nc21
0.945 (inactive) and 0.927 (active): S. cerevisiae deletion strains, locus YPL241C, strain CIN2, stronger effect = lower value
active: S. cerevisiae deletion strains, locus YKR001C, strain vps1, stronger effect = lower value 0.812 | S. cerevisiae deletion strains, locus YKR091W, strain srl3, stronger effect = lower value 0.926 | S. cerevisiae deletion strains, locus YLR039C, strain RIC1, stronger effect = lower value 0.447 | S. cerevisiae deletion strains, locus YLR262C, strain YPT6 (second series), stronger effect = lower value 0.297 | S. cerevisiae deletion strains, locus YLR262C, strain YPT6, stronger effect = lower value 0.406 | S. cerevisiae deletion strains, locus YLR268W, strain sec22, stronger effect = lower value 0.868 | S. cerevisiae deletion strains, locus YML016C, strain PPZ1, stronger effect = lower value 0.887 | S. cerevisiae deletion strains, locus YML032C, strain rad52, stronger effect = lower value 0.883 | S. cerevisiae deletion strains, locus YML124C, strain tub3, stronger effect = lower value 0.916 | S. cerevisiae deletion strains, locus YMR231W, strain pep5, stronger effect = lower value 0.891 | S. cerevisiae deletion strains, locus YNL271C, strain bni1, stronger effect = lower value 0.864 | S. cerevisiae deletion strains, locus YNL298W, strain CLA4, stronger effect = lower value 0.871 | S. cerevisiae deletion strains, locus YNR052C, strain pop2, stronger effect = lower value 0.803 | S. cerevisiae deletion strains, locus YOL147C, strain pex11, stronger effect = lower value 0.926 | S. cerevisiae deletion strains, locus YOR001W, strain rrp6, stronger effect = lower value 0.828 | S. cerevisiae deletion strains, locus YOR069W, strain VPS5, stronger effect = lower value 0.918 | S. cerevisiae deletion strains, locus YOR144C, strain elg1, stronger effect = lower value 0.914 | S. cerevisiae deletion strains, locus YPL051W, strain arl3, stronger effect = lower value 0.903 | S. cerevisiae deletion strains, locus YPR119W, strain clb2, stronger effect = lower value 0.918 | S. cerevisiae deletion strains, locus YPR163C, strain tif3, stronger effect = lower value 0.882
inactive: S. cerevisiae deletion strains, locus YKL009W, strain mrt4, stronger effect = lower value 0.91 | S. cerevisiae deletion strains, locus YKL068W, stronger effect = lower value 0.942 | S. cerevisiae deletion strains, locus YKL085W, strain MDH1 (second series), stronger effect = lower value 0.938 | S. cerevisiae deletion strains, locus YKL085W, strain MDH1, stronger effect = lower value 0.938 | S. cerevisiae deletion strains, locus YKL160W, strain elf1, stronger effect = lower value 0.976 | S. cerevisiae deletion strains, locus YKL190W, strain CNB1, stronger effect = lower value 0.933 | S. cerevisiae deletion strains, locus YKR026C, strain gcn3, stronger effect = lower value 0.965 | S. cerevisiae deletion strains, locus YLL001W, strain dnm1, stronger effect = lower value 0.946 | S. cerevisiae deletion strains, locus YLL026W, stronger effect = lower value 0.94 | S. cerevisiae deletion strains, locus YLL041C, strain sdh2, stronger effect = lower value 0.931 | S. cerevisiae deletion strains, locus YLR027C, strain aat2, stronger effect = lower value 0.942 | S. cerevisiae deletion strains, locus YLR058C, strain SHM2, stronger effect = lower value 0.921 | S. cerevisiae deletion strains, locus YLR102C, strain apc9, stronger effect = lower value 0.933 | S. cerevisiae deletion strains, locus YLR113W, strain HOG1, stronger effect = lower value 0.94 | S. cerevisiae deletion strains, locus YLR221C, strain rsa3, stronger effect = lower value 0.943 | S. cerevisiae deletion strains, locus YLR258W, strain gsy2, stronger effect = lower value 0.939 | S. cerevisiae deletion strains, locus YLR320W, strain mms22, stronger effect = lower value 0.976 | S. cerevisiae deletion strains, locus YLR330W, strain CHS5, stronger effect = lower value 0.949 | S. cerevisiae deletion strains, locus YLR342W, strain FKS1 (second series), stronger effect = lower value 0.958 | S. cerevisiae deletion strains, locus YLR342W, strain FKS1, stronger effect = lower value 0.912 | S. cerevisiae deletion strains, locus YLR357W, strain rsc2, stronger effect = lower value 1.09 | S. cerevisiae deletion strains, locus YLR370C, strain arc18, stronger effect = lower value 0.943 | S. cerevisiae deletion strains, locus YLR371W, strain rom2, stronger effect = lower value 0.941 | S. cerevisiae deletion strains, locus YLR384C, strain iki3, stronger effect = lower value 0.926 | S. cerevisiae deletion strains, locus YLR418C, strain cdc73, stronger effect = lower value 0.852 | S. cerevisiae deletion strains, locus YML120C, strain ndi1, stronger effect = lower value 0.954 | S. cerevisiae deletion strains, locus YMR058W, strain fet3, stronger effect = lower value 0.943 | S. cerevisiae deletion strains, locus YMR078C, strain ctf18, stronger effect = lower value 0.927 | S. cerevisiae deletion strains, locus YMR125W, strain sto1, stronger effect = lower value 1.02 | S. cerevisiae deletion strains, locus YMR129W, stronger effect = lower value 0.941 | S. cerevisiae deletion strains, locus YMR205C, strain PFK2, stronger effect = lower value 0.986 | S. cerevisiae deletion strains, locus YMR223W, strain ubp8, stronger effect = lower value 0.947 | S. cerevisiae deletion strains, locus YMR263W, strain SAP30, stronger effect = lower value 0.97 | S. cerevisiae deletion strains, locus YMR307W, strain GAS1, stronger effect = lower value 0.756 | S. cerevisiae deletion strains, locus YNL067W, strain RPL9B, stronger effect = lower value 0.949 | S. cerevisiae deletion strains, locus YNL071W, strain lat1, stronger effect = lower value 0.925 | S. cerevisiae deletion strains, locus YNL128W, strain TEP1, stronger effect = lower value 0.941 | S. cerevisiae deletion strains, locus YNL153C, strain GIM3, stronger effect = lower value 0.971 and 1.01 | S. cerevisiae deletion strains, locus YNL175C, strain NOP13, stronger effect = lower value 0.944 | S. cerevisiae deletion strains, locus YNL183C, strain NPR1, stronger effect = lower value 0.911 | S. cerevisiae deletion strains, locus YNL197C, strain WHI3, stronger effect = lower value 0.939 | S. cerevisiae deletion strains, locus YNL209W, strain ssb2, stronger effect = lower value 0.929 | S. cerevisiae deletion strains, locus YNL224C, strain SQS1, stronger effect = lower value 0.944 | S. cerevisiae deletion strains, locus YNL233W, strain BNI4, stronger effect = lower value 0.994 | S. cerevisiae deletion strains, locus YNL248C, strain rpa49, stronger effect = lower value 0.984 | S. cerevisiae deletion strains, locus YNL250W, strain rad50, stronger effect = lower value 0.939 | S. cerevisiae deletion strains, locus YNL307C, strain MCK1, stronger effect = lower value 0.955 | S. cerevisiae deletion strains, locus YNL322C, strain KRE1 (second series), stronger effect = lower value 0.983 | S. cerevisiae deletion strains, locus YNL322C, strain KRE1, stronger effect = lower value 0.933 and 0.965 | S. cerevisiae deletion strains, locus YNR049C, strain mso1, stronger effect = lower value 0.937 | S. cerevisiae deletion strains, locus YOL006C, strain TOP1, stronger effect = lower value 1.04 | S. cerevisiae deletion strains, locus YOL012C, strain htz1 0.496 | S. cerevisiae deletion strains, locus YOR061W, strain CKA2, stronger effect = lower value 0.898 | S. cerevisiae deletion strains, locus YOR070C, strain gyp1, stronger effect = lower value 0.935 | S. cerevisiae deletion strains, locus YOR080W, strain dia2, stronger effect = lower value 0.927 | S. cerevisiae deletion strains, locus YOR083W, strain WHI5 (second series), stronger effect = lower value 0.968 | S. cerevisiae deletion strains, locus YOR083W, strain WHI5, stronger effect = lower value 0.935 | S. cerevisiae deletion strains, locus YOR106W, strain vam3, stronger effect = lower value 0.964 | S. cerevisiae deletion strains, locus YOR136W, strain idh2, stronger effect = lower value 0.969 | S. cerevisiae deletion strains, locus YOR184W, strain ser1, stronger effect = lower value 0.882 | S. cerevisiae deletion strains, locus YOR231W, strain MKK1, stronger effect = lower value 0.888 | S. cerevisiae deletion strains, locus YOR265W, strain rbl2, stronger effect = lower value 0.93 | S. cerevisiae deletion strains, locus YOR270C, strain vph1, stronger effect = lower value 1.08 | S. cerevisiae deletion strains, locus YOR290C, strain snf2, stronger effect = lower value 0.962 | S. cerevisiae deletion strains, locus YOR316C, strain cot1, stronger effect = lower value 0.926 | S. cerevisiae deletion strains, locus YPL055C, strain LGE1, stronger effect = lower value 1.05 and 1.03 | S. cerevisiae deletion strains, locus YPL078C, strain atp4, stronger effect = lower value 0.927 | S. cerevisiae deletion strains, locus YPL106C, strain sse1, stronger effect = lower value 1.06 | S. cerevisiae deletion strains, locus YPL240C, strain hsp82, stronger effect = lower value 0.931 | S. cerevisiae deletion strains, locus YPL256C, strain CLN2, stronger effect = lower value 0.993 | S. cerevisiae deletion strains, locus YPR141C, strain kar3, stronger effect = lower value 0.954 | S. cerevisiae deletion strains, locus YPR167C, strain met16, stronger effect = lower value 0.929 | S. cerevisiae deletion strains, strain wtn01, stronger effect = lower value 0.915 | S. cerevisiae strains, strain wild type, stronger effect = lower value 0.932

Source: PubChem BioAssay AID1159580 (chemical genetic matrix, 2015)
